# Bioassay records (PubChem)
# M1 PAM parental: nonselective activator or artifact in parental CHO-K1 calcium assay; ATP EC20, Fluo-8 calcium fluorescence; 0% at ATP EC20, 100% at ATP max; activation, % at 3 µM; 360,000 tested, 0.02% active; AID 602247;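 active means activation above the run cutoff, the mean activation of all test compounds plus 3 SD, cut at about 40% in these data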;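 further: peak over basal fluorescence ratio in a 140 s read after ATP addition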
# CHO-K1 Ca ag: counter-screen for M1 agonists: effect in parental CHO-K1 cells; Fluo-8 calcium fluorescence; scaled to maximal ATP response, vehicle zero; activation, % at 3 µM; 360,000 tested, 0.48% active; AID 602248; in the data active means activation above about 15%;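 further: untransfected CHO-K1 host cells lacking M1 receptor as counterscreen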
# CHO-K1 Ca antag: counter-screen for M1 antagonists: effect in parental CHO-K1 cells; inhibition, % at 3 µM; ATP-induced calcium, Fluo-8 fluorescence; AID 602250; 360,000 tested, 0.6% active;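 active means inhibition above a per-plate cutoff, the plate's mean sample inhibition plus 3 SD, cut at about 24% in these data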;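 further: 0% = DMSO plus EC80 ATP and 100% = DMSO alone without ATP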
# M1 antag: blocks human M1 muscarinic receptor. CHO-K1 hM1, Fluo-8 calcium fluorescence, ACh EC80 antagonist. inhibition, % at 3 µM. 360,000 tested, 1.3% active;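 active means percent inhibition above its own plate's cutoff, namely the mean of that plate's compound wells plus 3 SD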;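 further: peak over basal fluorescence ratio during 140 s after agonist addition; 0% = ACh EC80 plus DMSO and 100% = DMSO alone without agonist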
# Target sequence (P11229 whole entry, looked up): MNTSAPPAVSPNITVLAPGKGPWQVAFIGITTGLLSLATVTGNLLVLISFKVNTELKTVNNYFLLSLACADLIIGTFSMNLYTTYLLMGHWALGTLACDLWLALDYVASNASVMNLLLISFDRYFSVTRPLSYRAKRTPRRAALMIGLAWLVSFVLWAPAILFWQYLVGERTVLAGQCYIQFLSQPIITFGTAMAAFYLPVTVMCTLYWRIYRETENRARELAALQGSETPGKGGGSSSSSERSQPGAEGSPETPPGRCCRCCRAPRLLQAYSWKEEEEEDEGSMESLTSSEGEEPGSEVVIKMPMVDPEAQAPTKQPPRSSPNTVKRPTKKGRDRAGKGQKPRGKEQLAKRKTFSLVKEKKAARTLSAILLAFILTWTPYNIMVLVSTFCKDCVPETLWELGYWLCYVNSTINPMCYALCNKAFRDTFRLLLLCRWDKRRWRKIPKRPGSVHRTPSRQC
# M1 ag: human M1 muscarinic receptor agonism; P11229; CHO-K1 hM1, Fluo-8 calcium fluorescence, agonist mode; 0% DMSO, 100% acetylcholine EC100; activation, % at 3 µM; 360,000 tested, 0.33% active; AID 588814;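 active means activation above the run's mean compound activation plus 3 SD, cut at about 16% in these data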;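 further: peak over basal fluorescence ratio within a 140 s kinetic read after compound addition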
# CHRM1 PAM: human CHRM1 positive allosteric modulation. 360,000 tested, 0.088% active. CHO-K1 hM1, Fluo-8 calcium fluorescence, ACh EC20; 0% = ACh EC20, 100% = maximal ACh. activation, % at 3 µM. P11229; in the data active means activation above about 19%, passing the limit was not always enough
# The depositor's hits bear a star; . = not tested or not shown. An excerpt weighted towards active compounds, which were near 2.3% of everything screened.
SMILES,M1 PAM parental,CHO-K1 Ca ag,CHO-K1 Ca antag,M1 antag,M1 ag,CHRM1 PAM
COCCNC(=O)C1(C)CCCN(Cc2cc3ccccc3o2)C1 (stereo not drawn),12,1,-6,-6,-4,6
O=C(C1COc2ccccc2O1)N1CCN(c2ccc(C(F)(F)F)cn2)CC1 (stereo not drawn),12,24*,5,-3,-2,4
COC(=O)C1CCN(C(=O)COC(=O)c2cc(-c3cccs3)nn2-c2ccccc2)CC1,-22,1,1,16,-8,-15
CC1CC(=O)Nc2ccccc2N1C(=O)CN1CCN(C=O)CC1 (stereo not drawn),21,15*,4,-9,-7,11
COCCN(CCOC)Cc1cc(=O)oc2cc(C)ccc12,10,1,8,-8,-4,8
Cc1ccc(CC(=O)Nc2ccncc2)cc1,-10,6,36*,14,2,-13
N#CC1=C(N)NC(SCc2ccc(Br)cc2)=C(C#N)C12CCCCC2,5,8,24*,13,0,-4
CCN(CC)CCN(Cc1cc2cc3c(cc2[nH]c1=O)OCO3)C(=S)NCCCOC,27,1,0,-12,-7,10
Cc1ccc(S(=O)(=O)c2nnn3c2nc(NCCCN2CCCC2=O)c2ccccc23)cc1C,-18,2,-2,13,-5,-6
CCOC(=O)[C@]12CCC=C1N(Cc1ccc(Cl)cc1Cl)C(=O)[C@H](CC(=O)NCCCOC)C2,5,0,-8,.,.,.
O=S(=O)(c1cc(F)ccc1F)N1CCN(c2ncnc3ccccc23)CC1,-3,18*,5,31*,0,-13
Cn1cnc(S(=O)(=O)N2CCCCC2c2cc(C(=O)Nc3cccc4c3CCCC4)no2)c1 (stereo not drawn),12,0,-10,-12,-3,4
O=C(Nc1ccc([N+](=O)[O-])cc1)c1ccccc1F,19,1,-22,-2,-7,3
C#CCN(C[C@H]1[C@H](OC(=O)NCCCCCC)[C@H](OC(=O)NCCCCCC)C[C@@H](C(=O)OC)[C@H]1C(=O)OC)S(=O)(=O)c1ccc(C)cc1,-8,0,6,-13,-1,9
CC(=O)Nc1ccc(C(=O)N2CCCC(c3cc(C(=O)NCc4cccnc4)no3)C2)cc1 (stereo not drawn),14,1,-4,-16,-6,8
CCN(CC)CCC/C(=N\O)C(O)(c1ccccc1)c1ccccc1,11,1,-14,95*,-5,-22
CC(=O)N1CCc2cc(NC(=O)C3(C)CCN3Cc3ccc(C(C)C)cc3)ccc21 (stereo not drawn),14,5,-5,9,-6,-15
COc1ccc(OC2(C)CCN(Cc3ccc(-c4ccccc4)o3)C2)cc1 (stereo not drawn),-4,0,-10,-8,-5,-5
CSc1ccc(CN2CCC(Oc3ccc(C(=O)N4CCCC4)cc3)CC2)cc1,0,0,-1,87*,-5,-23
CC1C(=O)N(Cc2cn(Cc3ccco3)nn2)CCS(=O)(=O)N1Cc1ccc(-c2ccc(Cl)cc2)cc1 (stereo not drawn),-11,0,28*,-4,-5,-1
CN1/C(=C\C(=O)c2cncc(Br)c2)C(C)(C)c2ccccc21,-16,1,24*,14,-7,-12
O=C1NC(c2cccc([N+](=O)[O-])c2)Oc2ccccc21 (stereo not drawn),-20,-1,27*,10,-3,-7
COc1ccc2c(c1)C1(Nc3ccccc3-c3nc4ccccc4n31)C(=O)N2 (stereo not drawn),13,37*,4,10,0,2
COC(=O)C1=C(C)N(Cc2ccco2)C(=O)/C1=C\c1ccc([N+](=O)[O-])cc1,19,17*,8,20,4,-3
CC(=O)Nc1cc(-c2ccc(C(=O)N3CCOCC3)cc2)cn2c(-c3ccc(S(C)(=O)=O)cc3)cnc12,-10,0,12,3,-1,-4
SMILES,M1 PAM parental,CHO-K1 Ca ag,CHO-K1 Ca antag,M1 antag,M1 ag,CHRM1 PAM
O=c1[nH]c(/C=C\c2cccc(F)c2)nc(O)c1[N+](=O)[O-],41*,1,-60,-20,4,8
COc1ccccc1NS(=O)(=O)c1cccc(NC(=O)Nc2cccc(Cl)c2)c1,-12,12,34*,19,-3,-10
CCOC(=O)CSc1nnc2cc(C)c3ccccc3n12,8,0,-3,-13,-4,19*
COCC(=O)N(C)C[C@@H]1Oc2cc(-c3ccc(F)cc3)ccc2S(=O)(=O)N([C@H](C)CO)C[C@H]1C,-6,2,-5,12,-3,-14
O=[N+]([O-])c1ccc2c(c1)C(N1CCN(CCO)CC1)Cc1ccc(F)cc1S2 (stereo not drawn),-1,2,3,5,-10,-4
OC(CC#CCN1CCCC1)(c1ccccc1)c1ccccc1,13,1,-1,100*,-6,-25
CCCCN1C(=N)N([C@@H](C)CN2CCC[C@H]2CN2C(N)=NC[C@@H]2Cc2ccccc2)C[C@H]1Cc1ccccc1,-6,0,-2,94*,-13,-40
Cc1csc(N(C)C(=O)CSc2nnc(COc3cccc4ccccc34)o2)n1,61*,-1,6,16,-3,-9
O=C(OCc1ccccc1)N1CCC2CC1c1cc(N3CCCCC3)ccc12 (stereo not drawn),13,0,-11,34*,-11,-28
CN(C(=O)CN1C(=O)S/C(=C\c2ccccc2Cl)C1=O)C1CCS(=O)(=O)C1 (stereo not drawn),20,1,28*,-2,-11,4
COc1ccc(NS(=O)(=O)c2cccc(C(=O)NCc3ccccc3CN3CCOCC3)c2)cc1,10,8,-17,6,23*,-6
COc1cccc2ccc(CC(O)(c3ccccc3)c3ccccc3)nc12,12,0,-5,-15,-7,5
COc1ccc(-c2nc(-c3ccc(NC(=O)c4ccncc4)cc3)no2)cc1OC,-7,4,8,39*,0,-21
Cc1ccc(NC(N)=S)cc1C,12,0,8,-2,-4,7
CCCNC(=O)C1(C)CCN(Cc2ccc(C)c3ccccc23)C1 (stereo not drawn),9,1,-12,-8,-7,1
CC(C)(C)c1ccc(OCC(=O)Nc2ccncc2)cc1,-16,10,16,27,0,-9
Cc1ccnc(NS(=O)(=O)c2ccc(NC(=O)Cc3ccccc3)cc2)n1,-10,0,25*,4,-4,0
CC(=O)C1=CCC(c2ccc(Cl)cc2)N(S(=O)(=O)c2ccccc2C)C1 (stereo not drawn),-7,1,17,5,-6,-1
